Test systems include HT29 colon; SNB-75 CNS; SNB-19 CNS; PC-3 prostate; SK-MEL-5 melanoma; UACC-62 melanoma; LOX IMVI melanoma; SK-MEL-28 melanoma; SK-MEL-2 melanoma; EKVX NSCLC; SN12C renal; UO-31 renal; TK-10 renal; ACHN renal; CAKI-1 renal; A498 renal; CCRF-CEM leukemia; MOLT-4 leukemia; SR leukemia.
Common to all, as to assay: NCI-60 one-dose screen, 48 h (100 = growth as untreated, 0 = no growth, -100 = all killed)
Holding throughout (details): 10 µM

This is part of a sample that, as a whole, favours compounds with a hit. Of some 83,000 tested, about 20% had one in any assay.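 Note: values are percent growth. 100 is the growth of untreated cells, values between 100 and 0 indicate rising inhibition; between -100 and 0 indicates cell death.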 Values without a mark were called inactive. Activity calls are given as the source filed them. How the source made its calls: active means growth percent below 10; inactive means the rest.

Consider `CC(=O)/C(=C/c1ccccc1)C(=O)CC(C)C`, for which the growth was 74.4% in the assay on HT29 colon; 91.4% in the assay with SNB-75 CNS; 106% in the assay with SNB-19 CNS; 83.7% with PC-3 prostate; 88.1% in the assay with SK-MEL-5 melanoma; 92.4% in the assay with UACC-62 melanoma. Further, the growth in the assay on LOX IMVI melanoma was -23% (active); in the assay with SK-MEL-28 melanoma, 95.6%; in the assay on SK-MEL-2 melanoma, 109%; in the assay with EKVX NSCLC, 99.6%; in the assay with SN12C renal it was 108%; in the assay on UO-31 renal, 83.1%. For the same compound, the growth in the assay on TK-10 renal is 84.2%; with ACHN renal it was 84.7%; in the assay on CAKI-1 renal, 100%; in the assay with A498 renal, 96.1%; in the assay with CCRF-CEM leukemia, 9% (active); in the assay with MOLT-4 leukemia, 34.1%. The growth in the assay on SR leukemia was 1.48% (active).
Regarding `N=C(N)c1ccc(-c2ccc(-c3ccco3)o2)cc1`, the growth was 5.15% (active) in the assay with HT29 colon; 22.2% with SNB-75 CNS; 68.4% with SNB-19 CNS; 59.8% in the assay with PC-3 prostate; 76% in the assay on SK-MEL-5 melanoma; 95.9% in the assay with UACC-62 melanoma. Also, the growth was 56.9% with LOX IMVI melanoma; 75.1% with SK-MEL-28 melanoma; 108% in the assay with SK-MEL-2 melanoma; 69.3% in the assay with SN12C renal; 55% in the assay with UO-31 renal; 109% in the assay on TK-10 renal. Moreover, the growth with ACHN renal was 79.4%; with CAKI-1 renal it was 54.5%; in the assay on A498 renal it was 33.3%; in the assay on CCRF-CEM leukemia, 60.7%; in the assay on MOLT-4 leukemia it was 31.3%; in the assay on SR leukemia, -17.8% (active).
As to `CN(C)CCN1C(=O)c2cccc3cc(N)cc(c23)C1=O`, the growth is 9.24% (active) in the assay with HT29 colon; -5.61% (active) in the assay with SNB-75 CNS; 24.5% with SNB-19 CNS; 12.6% in the assay on PC-3 prostate; 8.79% (active) in the assay with SK-MEL-5 melanoma; 13.3% in the assay on UACC-62 melanoma. Moreover, the growth in the assay on LOX IMVI melanoma was 6.24% (active); in the assay with SK-MEL-2 melanoma, 29.1%; with EKVX NSCLC, 45.2%; in the assay with SN12C renal, 30.9%; with UO-31 renal, -26.8% (active); with TK-10 renal it was 32.9%. Besides, the growth is -30.3% (active) in the assay on ACHN renal; 3% (active) with CAKI-1 renal; 41.8% in the assay on A498 renal; 13.6% with CCRF-CEM leukemia; -2.12% (active) in the assay with MOLT-4 leukemia; 8.08% (active) in the assay with SR leukemia.
On to `O=C(/C=C/c1cc2ccccc2[nH]c1=O)c1ccc2c(c1)OCO2`, for which the growth was 85.3% in the assay with HT29 colon; 86.7% in the assay on SNB-75 CNS; 88.4% in the assay on SNB-19 CNS; 77.5% in the assay on PC-3 prostate; 96% with SK-MEL-5 melanoma; 90.5% in the assay on UACC-62 melanoma. In addition, the growth in the assay with LOX IMVI melanoma was 76.4%; with SK-MEL-28 melanoma it was 98.6%; in the assay on EKVX NSCLC, 95.9%; with SN12C renal it was 93.5%; with UO-31 renal, 63.7%; in the assay on TK-10 renal, 97.3%. The growth in the assay on ACHN renal is 103%; in the assay with CAKI-1 renal it was 118%; in the assay on A498 renal, 97.6%; with MOLT-4 leukemia it was 66%; in the assay with SR leukemia it was 52.5%.
On to `CC(C)(C)c1cc(Br)cc(C(C)(C)C)c1O`, for which the growth in the assay on HT29 colon was 113%; in the assay with SNB-75 CNS it was 95.7%; with SNB-19 CNS it was 104%; in the assay on PC-3 prostate, 94.4%; in the assay on UACC-62 melanoma it was 99.3%; in the assay with LOX IMVI melanoma it was 99.1%. For the same compound, the growth in the assay with SK-MEL-28 melanoma was 112%; in the assay on SK-MEL-2 melanoma, 118%; in the assay with SN12C renal it was 96.5%; with UO-31 renal it was 86.6%; in the assay with TK-10 renal it was 113%; in the assay with ACHN renal it was 106%. Also, the growth in the assay on CAKI-1 renal was 89.5%; in the assay with A498 renal it was 120%; in the assay on MOLT-4 leukemia, 96%; with SR leukemia, 92.3%.
Take `COc1ccc(Nc2ncnc3c2c(SC)nn3-c2ccccc2)cc1`: the growth with HT29 colon is 87.2%; in the assay on SNB-75 CNS, 65.8%; in the assay on SNB-19 CNS, 91.6%; in the assay on PC-3 prostate it was 70.4%; in the assay on SK-MEL-5 melanoma it was 94.8%; in the assay on UACC-62 melanoma it was 86.4%. Further, the growth was 92.7% in the assay on LOX IMVI melanoma; 99.1% in the assay with SK-MEL-28 melanoma; 86.8% with SK-MEL-2 melanoma; 83.8% in the assay on SN12C renal; 77.2% in the assay on UO-31 renal; 117% with TK-10 renal. The growth was 100% with ACHN renal; 82.7% with CAKI-1 renal; 118% in the assay on A498 renal; 98.5% in the assay on CCRF-CEM leukemia; 88.1% in the assay on MOLT-4 leukemia; 84.2% with SR leukemia.
Take `O=C1ON=[N+](c2ccc(Cc3ccc([N+]4=NOC(=O)C4CN4CCOCC4)cc3)cc2)C1CN1CCOCC1` (stereo unspecified): the growth in the assay on HT29 colon is 89.7%; in the assay on SNB-75 CNS, 72.6%; in the assay with SNB-19 CNS it was 86.5%; in the assay with PC-3 prostate it was 56.5%; with SK-MEL-5 melanoma, 53.2%; with UACC-62 melanoma, 53.4%. Further, the growth with LOX IMVI melanoma is 65%; in the assay on SK-MEL-28 melanoma, 74.9%; in the assay on SK-MEL-2 melanoma it was 78.6%; in the assay with EKVX NSCLC, 69.9%; with SN12C renal, 80.3%; in the assay with UO-31 renal it was 44.3%. For the same compound, the growth in the assay on TK-10 renal was 74.5%; in the assay on CAKI-1 renal, 49.3%; in the assay on A498 renal, 53.7%; in the assay with CCRF-CEM leukemia it was 63.9%; in the assay on MOLT-4 leukemia it was 68.4%; in the assay with SR leukemia, 23%.
On to `Oc1[nH]c2ccc(Cl)cc2c1/C=c1/ccc2c(c1)N=C(c1cc(F)cc(F)c1)N=2`, for which the growth is 22.7% in the assay with HT29 colon; 11% with SNB-75 CNS; 77% in the assay with SNB-19 CNS; 62.6% with PC-3 prostate; 35.5% in the assay with SK-MEL-5 melanoma; 44.8% with UACC-62 melanoma. Moreover, the growth was 47.2% with LOX IMVI melanoma; 65.4% in the assay with SK-MEL-28 melanoma; 54.8% in the assay on SK-MEL-2 melanoma; 88.8% in the assay on EKVX NSCLC; 86.3% with SN12C renal; 75.2% in the assay with UO-31 renal. In addition, the growth was 100% in the assay with TK-10 renal; 67.3% in the assay with ACHN renal; 58.6% with CAKI-1 renal; 72.5% in the assay on A498 renal; 16.6% in the assay with CCRF-CEM leukemia; 12.8% in the assay with MOLT-4 leukemia. In the assay on SR leukemia, the growth is 13.9%.
In the case of `C#Cc1ccc(-n2c(/C=C/c3ccc(Cl)c(F)c3)nc3ncccc3c2=O)cc1`, the growth is -53.5% (active) in the assay with HT29 colon; -64.7% (active) in the assay with SNB-75 CNS; 22% with SNB-19 CNS; 2.16% (active) in the assay on PC-3 prostate; -97.5% (active) in the assay with SK-MEL-5 melanoma; -55.9% (active) in the assay with UACC-62 melanoma. Also, the growth is -57% (active) in the assay on LOX IMVI melanoma; -8.26% (active) in the assay on SK-MEL-28 melanoma; -60.2% (active) in the assay with SK-MEL-2 melanoma; -4.94% (active) in the assay with SN12C renal; -82.5% (active) in the assay on UO-31 renal; -44.6% (active) in the assay with TK-10 renal. The growth was 0.478% (active) in the assay with ACHN renal; -14.2% (active) in the assay with CAKI-1 renal; -39% (active) in the assay on A498 renal; 1.54% (active) in the assay on CCRF-CEM leukemia; -18.6% (active) with MOLT-4 leukemia; -25.2% (active) in the assay on SR leukemia.

The values above are taken from PubChem BioAssay (NCI).
